About 83,000 compounds went through this panel and 20% of them were active in at least one assay; those are over-represented in the sample as a whole.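 A percent growth of 40 corresponds to 60% growth inhibition; 0 means no net growth; -100 means all cells died. Active threshold: below 10.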 The source made the active and inactive calls.
Experiments:
Experiment in all cases: NCI-60 one-dose screen, 48 h (100 = growth as untreated, 0 = no growth, -100 = all killed)
Conditions in all cases: 10 µM unless noted
HCT-15 colon = test system: HCT-15 colon
HT29 colon = test system: HT29 colon
SNB-75 CNS = test system: SNB-75 CNS
SNB-19 CNS = test system: SNB-19 CNS
U251 CNS = test system: U251 CNS
PC-3 prostate = test system: PC-3 prostate
SK-MEL-5 melanoma = test system: SK-MEL-5 melanoma
UACC-62 melanoma = test system: UACC-62 melanoma
LOX IMVI melanoma = test system: LOX IMVI melanoma
SK-MEL-28 melanoma = test system: SK-MEL-28 melanoma

Measured: growth

CCN(C(=O)CN1CCN(c2cc3c(cc2F)c(=O)c(C(=O)O)cn3CC)CC1)c1nc(-c2ccccc2)cs1
active: HT29 colon 0.981% | SNB-75 CNS -5.25% | SNB-19 CNS 6.46% | U251 CNS 6.31% | PC-3 prostate 2.39% | SK-MEL-5 melanoma -55.6% | UACC-62 melanoma -5% | LOX IMVI melanoma -35%
inactive: HCT-15 colon 12.3% | SK-MEL-28 melanoma 41.9%

C/C(=C(/c1ccc(O)cc1)c1ccc(OCCN2CCCC2)cc1)c1ccccc1
active: HT29 colon -10.7% | SK-MEL-5 melanoma -65.8% | UACC-62 melanoma -29.3% | LOX IMVI melanoma -50.2% | SK-MEL-28 melanoma -40.8%
inactive: HCT-15 colon 34.6% | SNB-75 CNS 46.1% | SNB-19 CNS 73.5% | U251 CNS 35.1% | PC-3 prostate 48.1%

O=C(CCCN1CCOCC1)Nc1ccc(Cn2nnc3c2C(=O)c2nnn(Cc4ccc(NC(=O)CCCN5CCOCC5)cc4)c2C3=O)cc1
active: HT29 colon 1.66% | SNB-75 CNS -87.9% | LOX IMVI melanoma -5.71%
inactive: HCT-15 colon 95.8% | SNB-19 CNS 59.5% | U251 CNS 18.2% | PC-3 prostate 55.5% | SK-MEL-5 melanoma 17.1% | UACC-62 melanoma 51.5% | SK-MEL-28 melanoma 37.3%

O=C(O)c1ccccc1Nc1cccc(S(F)(F)(F)(F)F)c1
inactive: HCT-15 colon 94.7% | HT29 colon 84.2% | SNB-75 CNS 91.3% | SNB-19 CNS 98.7% | U251 CNS 85.7% | PC-3 prostate 95.9% | SK-MEL-5 melanoma 95.6% | UACC-62 melanoma 93.7% | LOX IMVI melanoma 92.4% | SK-MEL-28 melanoma 108%

Cc1cc(OCc2ccc(C(F)(F)F)cc2)c2c(c1)C(=O)C=C(NCCN1CCCC1)C2=O
inactive: HCT-15 colon 31.2% | SNB-75 CNS 76.4% | SNB-19 CNS 79.8% | U251 CNS 22.3% | PC-3 prostate 66% | UACC-62 melanoma 86.8%
active: HT29 colon 9.81% | SK-MEL-5 melanoma -35.7% | LOX IMVI melanoma -52.9% | SK-MEL-28 melanoma -84.1%

O=C(Nc1ccc(Nc2cc(Nc3ccccc3)ncn2)cc1)Nc1cc(C(F)(F)F)ccc1F
inactive: HCT-15 colon 70.9% | HT29 colon 58.4% | SNB-75 CNS 57.1% | SNB-19 CNS 87.4% | U251 CNS 64.2% | PC-3 prostate 55.8% | SK-MEL-5 melanoma 82% | UACC-62 melanoma 65.8% | LOX IMVI melanoma 63.6% | SK-MEL-28 melanoma 71.9%

Cc1ccc(Nc2nc(N)nc(Nc3ccc4ccccc4c3)n2)cc1
inactive: HCT-15 colon 29.3% | HT29 colon 11.2% | SNB-75 CNS 25% | SNB-19 CNS 61.7% | U251 CNS 17.7% | PC-3 prostate 32.7% | SK-MEL-5 melanoma 47.7% | UACC-62 melanoma 18.4% | LOX IMVI melanoma 38.2% | SK-MEL-28 melanoma 62%

CNc1nc(C)c(-c2nc(Nc3cccc(S(N)(=O)=O)c3)ncc2F)s1
inactive: PC-3 prostate 11.7%
active: HCT-15 colon 1.76% | HT29 colon 0.997% | SNB-75 CNS -19.2% | SNB-19 CNS 7.87% | U251 CNS 4.31% | SK-MEL-5 melanoma -23.3% | UACC-62 melanoma -48.6% | LOX IMVI melanoma 0.394% | SK-MEL-28 melanoma -38%

CCCCCCCCCC(=O)Oc1ccc(/C(=C(/C)c2ccccc2)c2ccc(OCCN3CCCC3)cc2)cc1
active: HCT-15 colon -13.4% | HT29 colon -35.5% | SNB-75 CNS -11.6% | SNB-19 CNS 6.86% | U251 CNS -34.3% | SK-MEL-5 melanoma -98.5% | UACC-62 melanoma -69% | LOX IMVI melanoma -72.1% | SK-MEL-28 melanoma -77.9%
inactive: PC-3 prostate 15.8%

Cc1ccccc1CCO
inactive: HCT-15 colon 99.8% | HT29 colon 76.4% | SNB-75 CNS 102% | SNB-19 CNS 108% | U251 CNS 98.6% | PC-3 prostate 97.6% | SK-MEL-5 melanoma 102% | UACC-62 melanoma 108% | LOX IMVI melanoma 103% | SK-MEL-28 melanoma 99.9%

CC(=O)C1=C(O)C=C2Oc3c(C(=O)/C=C/c4cc(Cl)cc(Cl)c4)c(O)c(C)c(O)c3[C@]2(C)C1=O
active: HCT-15 colon -35.5% | HT29 colon -23.5% | SNB-75 CNS -39.9% | SNB-19 CNS -24.4% | U251 CNS -29.9% | PC-3 prostate -21.1% | SK-MEL-5 melanoma -89.2% | UACC-62 melanoma -71.2% | LOX IMVI melanoma -54% | SK-MEL-28 melanoma -36.1%

CC/C=C\C[C@H](O)C/C=C1/C(=O)C=C[C@@H]1C/C=C\CCCC(=O)NC(C)C
active: HCT-15 colon -33.9% | HT29 colon -29.6% | U251 CNS 2.26% | SK-MEL-5 melanoma -69.8% | UACC-62 melanoma -61% | LOX IMVI melanoma -46.9% | SK-MEL-28 melanoma 4.94%
inactive: SNB-75 CNS 68% | SNB-19 CNS 31.8% | PC-3 prostate 16.4%

COC(/C=C/c1ccc([N+](=O)[O-])cc1)OC
inactive: HCT-15 colon 116% | HT29 colon 94.7% | SNB-75 CNS 85.9% | SNB-19 CNS 91.2% | U251 CNS 74.5% | PC-3 prostate 95.1% | SK-MEL-5 melanoma 98.3% | UACC-62 melanoma 89.9% | SK-MEL-28 melanoma 93.5%
active: LOX IMVI melanoma 8.46%

COc1cc(C(=O)/C=C/c2c(C)n([O-])c3ccc(C)cc3[n+]2=O)cc(OC)c1OC
inactive: HCT-15 colon 25.9% | HT29 colon 25.3% | SNB-75 CNS 73.2% | SNB-19 CNS 108% | U251 CNS 55.4% | PC-3 prostate 64.8% | SK-MEL-5 melanoma 89% | UACC-62 melanoma 54% | LOX IMVI melanoma 33% | SK-MEL-28 melanoma 72.1%

CC1=C(NCCN2CCCC2)C(=O)c2c(OCc3ccc(C(F)(F)F)cc3)cccc2C1=O
inactive: HCT-15 colon 70.9% | HT29 colon 42.4% | SNB-75 CNS 82.1% | SNB-19 CNS 95.3% | U251 CNS 69.9% | PC-3 prostate 47.4% | SK-MEL-5 melanoma 85.2% | UACC-62 melanoma 99.9% | LOX IMVI melanoma 68.4% | SK-MEL-28 melanoma 54.6%

CCCCCCCCCCCCCC(=O)C(C)N (stereo not given)
inactive: HT29 colon 13.8% | SNB-75 CNS 34.1% | SNB-19 CNS 77.5% | U251 CNS 18.2% | SK-MEL-5 melanoma 90.3% | SK-MEL-28 melanoma 73.9%
active: HCT-15 colon 3.51% | PC-3 prostate 3.08% | UACC-62 melanoma -71.1% | LOX IMVI melanoma -79.6%

O=C1C[C@H](N2C(=O)c3ccccc3S2(=O)=O)C2CO[C@@H]1O2
inactive: HCT-15 colon 59.6% | HT29 colon 70.4% | SNB-75 CNS 91.3% | SNB-19 CNS 106% | U251 CNS 93.3% | PC-3 prostate 99.7% | SK-MEL-5 melanoma 96.2% | UACC-62 melanoma 100% | LOX IMVI melanoma 18.9% | SK-MEL-28 melanoma 66.1%

O=C(O)c1c([N+](=O)[O-])cnc2ccccc12
inactive: HCT-15 colon 109% | HT29 colon 107% | SNB-75 CNS 88.4% | SNB-19 CNS 91% | U251 CNS 106% | PC-3 prostate 104% | SK-MEL-5 melanoma 97.4% | UACC-62 melanoma 99.4% | LOX IMVI melanoma 97.6% | SK-MEL-28 melanoma 125%

COc1cc(NCCCCN=C(N)N)c2ncccc2c1
inactive: HCT-15 colon 99.9% | HT29 colon 79.6% | SNB-75 CNS 48.6% | SNB-19 CNS 81.2% | U251 CNS 48.7% | PC-3 prostate 79.1% | SK-MEL-5 melanoma 89.2% | UACC-62 melanoma 87.9% | LOX IMVI melanoma 101% | SK-MEL-28 melanoma 98.9%

CS(CCCCN=C=S)=NC(=O)c1c(F)c(F)c(F)c(F)c1F (stereo not given)
inactive: HCT-15 colon 37.3% | HT29 colon 57.6% | SNB-75 CNS 74.3% | SNB-19 CNS 91.9% | U251 CNS 80.3% | PC-3 prostate 95.8% | SK-MEL-5 melanoma 96.1% | UACC-62 melanoma 51.9% | LOX IMVI melanoma 28.3% | SK-MEL-28 melanoma 85.9%

O=C(C[C@@H](C(=O)NCc1cccc(C(F)(F)F)c1)N1C(=O)[C@@H](N2C(=O)OC[C@@H]2c2ccccc2)[C@H]1/C=C/c1ccccc1)NC1CCN(Cc2ccccc2)CC1
inactive: HCT-15 colon 61.1% | SNB-75 CNS 71.7% | SNB-19 CNS 84.6% | U251 CNS 70.9% | PC-3 prostate 54.4% | SK-MEL-5 melanoma 43.1% | UACC-62 melanoma 73.3% | LOX IMVI melanoma 23.9% | SK-MEL-28 melanoma 81.5%
active: HT29 colon 2.51%

O=C1c2cccnc2C(=O)c2c1c(C(=O)OCCN1CCCCC1)c1ccccn21
active: HCT-15 colon -48.4% | HT29 colon -9.8% | SNB-75 CNS -63.7% | SNB-19 CNS -31.8% | U251 CNS -29.9% | PC-3 prostate 9.27% | SK-MEL-5 melanoma -97% | UACC-62 melanoma -41.2% | LOX IMVI melanoma -58.6% | SK-MEL-28 melanoma -37.9%

O=C(CCCCN1CCOCC1)Nc1ccc(Cn2nnc3c2C(=O)c2nnn(Cc4ccc(NC(=O)CCCCN5CCOCC5)cc4)c2C3=O)cc1
active: HCT-15 colon -37% | HT29 colon -28.6% | SNB-75 CNS -92.3% | SNB-19 CNS -86.2% | U251 CNS -85.2% | PC-3 prostate 0.413% | SK-MEL-5 melanoma -95.8% | UACC-62 melanoma -80% | LOX IMVI melanoma -23.2% | SK-MEL-28 melanoma -54.9%

CCOC(=O)C(Cc1cc(I)c(O)c(I)c1)NC(=O)c1ccccc1 (stereo not given)
inactive: HCT-15 colon 98.6% | HT29 colon 99.9% | SNB-75 CNS 94.5% | SNB-19 CNS 99.3% | U251 CNS 33.6% | PC-3 prostate 99.1% | SK-MEL-5 melanoma 100% | UACC-62 melanoma 92.2% | LOX IMVI melanoma 103% | SK-MEL-28 melanoma 101%

COc1ccc(C(=O)/C=C/c2cc3ccccc3[nH]c2=O)cc1
active: HT29 colon 6.09% | SNB-75 CNS 2%
inactive: HCT-15 colon 46.4% | SNB-19 CNS 70.5% | U251 CNS 31.7% | PC-3 prostate 32.3% | SK-MEL-5 melanoma 72.5% | UACC-62 melanoma 67.7% | LOX IMVI melanoma 10.2% | SK-MEL-28 melanoma 88.2%

Oc1c(Cl)cc(Cl)cc1CNc1nccnn1
inactive: HCT-15 colon 101% | HT29 colon 105% | SNB-75 CNS 78.1% | SNB-19 CNS 95.8% | U251 CNS 102% | PC-3 prostate 94.8% | SK-MEL-5 melanoma 102% | UACC-62 melanoma 93.9% | LOX IMVI melanoma 99.4% | SK-MEL-28 melanoma 106%

Cn1cc(-c2ccc(-c3cn(C)c4ncccc34)[nH]2)c2cccnc21
active: U251 CNS -44.1% | PC-3 prostate -29.9% | SK-MEL-5 melanoma 9.47% | UACC-62 melanoma -4.05%
inactive: HCT-15 colon 50.4% | HT29 colon 97.6% | SNB-75 CNS 59.7% | SNB-19 CNS 76% | LOX IMVI melanoma 21.8% | SK-MEL-28 melanoma 84.8%

Source: PubChem BioAssay (NCI)
